# Sampled rows, rich in hits. Any-hit rate of the full collection: about 0.54%.
# IDH1 R132H inh – qHTS for Inhibitors of mutant isocitrate dehydrogenase 1 (IDH1): qHTS; Isocitrate dehydrogenase [NADP] cytoplasmic (Homo sapiens), O75874; IDH1-R132H enzyme, NADPH consumption, diaphorase/resazurin fluorescence; Potency, µM (top dose mostly 76.6 µM), for the others: at the highest dose activity change, negative = inhibition, actives largely listed as inhibitors; actives 0.093% (n = 390,000); AID 602179, 2012; further: potency means the concentration at half of the fitted maximal effect; on the % scale 0 is the no-effect control and ±100 the full control effect; nearly all actives have a fitted effect of over 65% in size
#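 IDH1-R132H (0.5 ug/mL) preincubated 30 min with compound, then NADPH (0.016 mM) and alpha-KG (2 mM) added; 80 min at RT, pH 7.5. Remaining NADPH coupled via diaphorase/resazurin to fluorescence (540/590 nm); concentration-response curves normalized to no-enzyme control.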
# LDHA block – qHTS assay for inhibitors of human lactate dehydrogenase | L-lactate dehydrogenase A chain (Homo sapiens), P00338 | purified LDHA, NADH/diaphorase-resazurin fluorescence; active compounds read low | activity change, % (values are at about 110 or 230 µM) | actives 0.15% (n = 480,000) | AID 1347041, 2019; in the data active means activity change below about -30%; inconclusive means mostly about -25% to -30%;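 further: plate controls were DMSO wells for no effect and wells without enzyme for full effect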
#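 Resorufin fluorescence (ex540/em590), read at 0 and 20 min after diaphorase/resazurin addition, reports the NADH left after a 5 min room-temperature reaction of 2 nM human LDH5 with 0.06 mM NADH and 0.2 mM pyruvate.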
# Menin-MLL FL inh – qHTS Assay for Inhibitors Targeting the Menin-MLL Interaction in MLL Related Leukemias: Competition With Fluorescein Labeled MLL-derived Peptide. Fluorescence polarization, fluorescein-MLL peptide displacement from menin. FP activity change, % at 61.4 µM. 290,000 tested, under 10 active; active means well fitted curve in the direction sought with a large enough effect in the polarisation, not every such curve was filed as active; inconclusive means small, poorly fitted or top-dose-only effect, or effect the other way, or a change in a side signal; inactive means no such curve, though single readings can be large or run the other way; the % refers to the polarisation; further: % of control where 0% means no effect
# Akt phos inh – HTS Assay for Inhibitors of Akt Phophorylation: Primary Screen; Neuro2A IGF-stimulated pAkt S473 HTRF, 20 min; active compounds read low; activity change, % for hits at 50 µM; actives 0.32% (n = 360,000); in the data active means activity change below about -80%; inconclusive means mostly about -51% to -80%; further: on the % scale 0 is the no-effect control and ±100 the full control effect
#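 Neuro2A cells (4,500/well, DMEM with 0.5% FBS) were treated with compound at a single 50 µM final concentration, stimulated with 6 nM IGF for 20 min at 37 °C, and lysed. Phospho-Akt Ser473 was read by HTRF as 665/615 ratio ×10^4.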
# MLL CXXC-DNA inh – qHTS Fluorescence Polarization Assay for Inhibitors of MLL CXXC domain - DNA interaction | actives 0.037% (n = 290,000) | Histone-lysine N-methyltransferase 2A (Homo sapiens), Q03164 | AID 2662, 2010 | MLL-CXXC / FITC-HOXA9 DNA fluorescence polarization | Potency, µM (doses to about 115 µM), for the others: at the top dose activity change, negative = inhibition, usual class: inhibitors; active means well fitted inhibition curve with a large enough effect in the polarisation, with a control signal flat, not every such curve was filed as active; inconclusive means small, poorly fitted or top-dose-only effect, or effect the other way, or a change in a side signal; inactive means no such curve, though single readings can be large or run the other way; the % refers to the polarisation; further: potency means the concentration at half of the fitted maximal effect
#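 Fluorescence polarization: 7 uM MLL-CXXC (stock) preincubated 5 min with compounds, then 50 nM fluorescein-HOX-A9 DNA (stock) added; 30 min ambient. Buffer 50 mM Tris-HCl pH 7.5, 50 mM NaCl, 1 mM DTT, 0.05% BSA.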
# Menin MLL FP TR – qHTS Assay for Inhibitors Targeting the Menin-MLL Interaction in MLL Related Leukemias: Competition With Texas Red Labeled MLL-derived Mutant Peptide; O00255; Menin + Texas Red MLL mutant peptide, fluorescence polarization; Potency, µM (top dose mostly 61.6 µM), for the others: top-dose FP activity change, negative = inhibition, actives largely listed as inhibitors; actives 0.23% (n = 270,000); active means well fitted inhibition curve with a large enough effect in the polarisation, with a control signal flat, not every such curve was filed as active; inconclusive means small, poorly fitted or top-dose-only effect, or effect the other way, or a change in a side signal; inactive means no such curve, though single readings can be large or run the other way; the % refers to the polarisation; further: potency means the concentration at half of the fitted maximal effect; % of control where 0% means no effect
# Target sequence (O00255 whole entry, looked up): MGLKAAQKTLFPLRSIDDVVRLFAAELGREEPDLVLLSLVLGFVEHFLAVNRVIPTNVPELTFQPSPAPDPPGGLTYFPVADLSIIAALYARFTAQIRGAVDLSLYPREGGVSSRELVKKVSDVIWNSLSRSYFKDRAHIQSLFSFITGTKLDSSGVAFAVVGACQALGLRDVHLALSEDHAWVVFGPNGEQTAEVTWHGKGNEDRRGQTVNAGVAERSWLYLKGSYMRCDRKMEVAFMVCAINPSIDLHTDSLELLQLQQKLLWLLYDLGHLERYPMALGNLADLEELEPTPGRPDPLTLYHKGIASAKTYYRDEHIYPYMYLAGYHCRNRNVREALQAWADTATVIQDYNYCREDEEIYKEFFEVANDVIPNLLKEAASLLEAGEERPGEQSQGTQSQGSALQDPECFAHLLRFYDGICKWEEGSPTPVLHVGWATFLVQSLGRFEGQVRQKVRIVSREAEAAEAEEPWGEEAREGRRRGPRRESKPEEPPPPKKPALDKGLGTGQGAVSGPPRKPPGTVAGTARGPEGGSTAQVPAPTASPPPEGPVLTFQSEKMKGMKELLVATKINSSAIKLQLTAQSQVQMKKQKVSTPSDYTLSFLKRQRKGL
# Resorufin autofl – qHTS for Inhibitors of mutant isocitrate dehydrogenase 1 (IDH1): Cherrypicks Autofluorescence Interference; shares compounds with IDH1 R132H inh; Resorufin detection reagent fluorescence interference, cell-free; inhibition of signal, % at 51.2 µM; 750 tested, under 10 active; AID 623980, 2012;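 further: 0% = wells with normal resorufin and full inhibition = wells lacking resorufin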
# IDH1 WT – qHTS for Inhibitors of mutant isocitrate dehydrogenase 1 (IDH1): Cherrypicks in WT IDH1 | AID 623995, 2012 | Potency, µM (titrated, usually from 115 µM), without a hit: at the top dose activity change, negative = inhibition, most hits filed as inhibitors | WT IDH1 enzyme, NADPH diaphorase/resazurin fluorescence | actives 9% (n = 750) | shares compounds with IDH1 R132H inh;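 further: potency means the concentration at half of the fitted maximal effect; 0% = full WT IDH1 enzyme control and full inhibition = no enzyme wells; nearly all actives have a fitted effect of over 55% in size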
# mIDH1 confirm – qHTS for Inhibitors of mutant isocitrate dehydrogenase 1 (IDH1): Confirmation of Cherrypicks. shares compounds with IDH1 R132H inh. IDH1 R132H enzyme, NADPH diaphorase/resazurin fluorescence. Potency, µM (titrated, usually from 76.6 µM), for the others: top-dose activity change, negative = inhibition, most hits filed as inhibitors. actives 83% (n = 750). AID 624002, 2012; further: potency means the concentration at half of the fitted maximal effect; nearly all actives have a fitted effect of over 50% in size
# * marks the source's active call; other numbers are inactive results; i = inactive; ? = inconclusive; . = no result given. Unless noted, the call rests on the fitted dose curve; in most records, active means well fitted curve in the direction sought with a large enough effect; inconclusive means small, poorly fitted or top-dose-only effect, or another doubt; inactive means no such curve, though single readings can be large; an effect the other way counts as inactive or inconclusive.
SMILES,IDH1 R132H inh,LDHA block,Menin-MLL FL inh,Akt phos inh,MLL CXXC-DNA inh,Menin MLL FP TR,Resorufin autofl,IDH1 WT,mIDH1 confirm
CCOc1ccc(CCN2C(=O)C(=O)N([C@@H](Cc3ccc(O)cc3)CN3CCC[C@@H]3CN3C(=O)C(=O)NC[C@@H]3Cc3ccccc3)C[C@@H]2Cc2ccccc2)cc1,31.6µM*,0.1,.,i,.,.,-6.3,5.4%,10µM*
COc1ccc(C(=O)COc2ccccc2C#N)cc1Br,.,5.3,.,.,.,.,.,.,.
CC(C)c1ccccc1NC(=O)C1CC=CCC1 (configuration not stated),.,3.6,.,.,.,.,.,.,.
CC(C#N)CN(C)C(=O)CCNC(=O)OCC(F)(F)F (configuration not stated),.,12.2,.,.,.,.,.,.,.
COc1ccc(CC(=O)NCc2cccc(C(F)(F)F)c2)cc1,.,1.6,.,.,.,.,.,.,.
CC(C)(C)N=C1NN=C(c2ccc(S(=O)(=O)N3CCCCC3)cc2)CS1,-0.9%,-2.8,.,i,.,.,.,.,.
CCN(CC)C(=O)c1sc2c(c1C)c(=O)n(-c1ccccc1)c(=O)n2Cc1c(C)cc(C)cc1C,39.8µM*,0.1,.,.,.,.,-5.5,-4.8%,35.5µM*
COc1cc(/C=C2\SC(c3ccccc3)=NC2=O)cc(Cl)c1O,58.5µM*,12.4,?,i,?,?,-4.4,7.5%,44.7µM*
CCOc1ccccc1NC(=O)CC1Sc2ccccc2NC1=O (configuration not stated),.,-5.5,.,.,.,.,.,.,.
O=C(CCl)N1CCN(S(=O)(=O)c2ccc3c(c2)CCC3)CC1,46.5µM*,0.8,.,i,.,.,-5.6,-24.3%,28.2µM*
CCc1ccc(NC(=O)CN2C(=O)C3CCCN3c3ccc(S(=O)(=O)N(CC)CC)cc32)cc1 (configuration not stated),44.7µM*,-2.2,.,.,.,.,-5.4,-3.6%,28.2µM*
COc1ccc(CNC(=O)NCc2cccc(OC)c2)cc1,.,3.0,.,.,.,.,.,.,.
CC(C)NC(=O)/C=C/c1ccc(F)c(Cl)c1,.,1.1,.,.,.,.,.,.,.
CC(=O)N1CCN(C(=O)Cn2ccc3c(Cl)cccc32)CC1,.,0.7,.,.,.,.,.,.,.
COc1ccc(C2C(C#N)=C(N)N(c3sc4c(c3C#N)CCCC4)C3=C2C(=O)CC(C)(C)C3)cc1OC (configuration not stated),?,-0.9,?,i,10.2%,1.2%,3.4,-4.2%,-24.7%
O=C(CCl)c1ccc(Cc2ncc(C(F)(F)F)cc2Cl)s1,?,-1.4,0.6,i,3.8%,-22.0%,-11.6,?,22.4µM*
Cc1cccc(CSCC(=O)Oc2ccc(-c3ccc(I)cc3)cc2)c1,.,9.3,.,.,.,.,.,.,.
COc1ccc(Oc2coc3cc(OC(=O)c4ccccc4C)ccc3c2=O)cc1,.,7.1,.,.,.,.,.,.,.
O=C1CN(c2nc(-c3cccs3)nc3sc4c(c23)CCCC4)CCN1,52.1µM*,-1.2,-2.1,i,0.5%,0.4%,-14.3,?,28.2µM*
Cc1nc(NCc2ccco2)c(C#N)c2c1COC(C)(C)C2,1.4%,-4.2,-1.3,i,6.4%,18.0%,.,.,.
CC(C)c1nc(N2CCN(C(=O)c3ccccc3)CC2)c(C#N)c2c1COC(C)(C)C2,?,-5.9,3.2,i,4.9%,-15.4%,2.3,-10.3%,22.4µM*
Cc1cc(C)c(C#N)c(SCc2[nH]nc3c2C(c2ccc(F)cc2)C(C#N)=C(N)O3)n1 (configuration not stated),?,-4.4,5.0,i,2.7%,14.7%,6.8,?,31.6µM*
CC(C)c1nc(N2CCN(C(=O)c3ccco3)CC2)c(C#N)c2c1COC(C)(C)C2,20.7µM*,2.2,-0.5,i,-1.5%,?,-9.3,-9.9%,20µM*
CCc1ccc(CNC(=O)CN2C(=O)c3cccnc3Oc3ccc(Cl)cc32)cc1,?,-32.5*,.,.,.,.,-3.5,0.9%,-11.2%
CCc1ccccc1NC(=O)CSC1=NS(=O)(=O)c2ccc(C)cc2N1,.,-2.4,.,.,.,.,.,.,.
O=C1NC[C@H](Cc2ccccc2)N(C[C@H]2CCCN2C[C@H](Cc2ccc(O)cc2)N2C[C@H](Cc3ccc(O)cc3)N(CC3CCCCCC3)C(=O)C2=O)C1=O,?,-9.4,.,i,.,.,2.6,4.8%,15.8µM*
Cc1cc(C)nc(SCCS(=O)c2ccc(C(C)(C)C)cc2)n1 (configuration not stated),.,-1.3,.,.,.,.,.,.,.
COc1cc([C@@H]2c3cc4c(cc3[C@@H](O)[C@H]3COC(=O)[C@H]23)OCO4)cc(OC)c1O[Si](C)(C)C(C)(C)C,28.2µM*,5.2,4.6,i,-5.2%,.,-0.3,?,?
Nc1nnnn1/N=C/c1ccc(Br)cc1,-4.9%,-10.5,2.1,i,25.0%,-7.4%,.,.,.
Cc1cc(C(C)(C)C)cc(S(=O)(=O)Nc2ccc(O)c(C(=O)O)c2)c1C,?,1.3,-1.0,i,-10.6%,?,-0.5,0.7%,28.2µM*
